Results reported in ChEMBL document CHEMBL1157539, “Thousands of chemical starting points for antimalarial lead identification” (Nature, 2010).

Experiments:
Type in all cases: functional
Plasmodium falciparum [1] = assay: GSK_TCMDC: Inhibition of Plasmodium falciparum 3D7 in whole red blood cells, using parasite LDH activity as an index of growth. Test compounds present at 2uM
Plasmodium falciparum [2] = assay: GSK_TCMDC: Inhibition of Plasmodium falciparum Dd2 in whole red blood cells, using parasite LDH activity as an index of growth. Test compounds present at 2uM
HepG2 = assay: GSK_TCMDC: Percent inhibition of human HepG2 cell line. Test compounds present at 10uM.

Compound	Inhibition (Plasmodium falciparum [1]) [%]	Inhibition (Plasmodium falciparum [2]) [%]	Inhibition (HepG2) [%]
O=C(NCc1cccnc1)C(c1cc2ccccc2o1)N1CCN(C(c2ccccc2)c2ccccc2)CC1 (stereo not given)	95	81	12
COc1cc(C2=NN(S(=O)(=O)c3c(Cl)cc(Cl)cc3Cl)CCCC2)ccc1Cl	98	97	3
CC(C)CNCc1cccc(-c2cccc(CN(CCN(C)C)C(=O)NCCc3ccccc3)c2)c1.O=C(O)C(F)(F)F	99	83	84
O=C(O)C(F)(F)F.c1ccc2c(c1)CN(Cc1cc3ccccc3[nH]1)CC1(CCN(Cc3c[nH]c4cnccc34)CC1)O2	100	62	27
OC(CNC1CCCCC1)Cn1c2ccccc2c2ccccc21 (stereo not given)	97	92	11
O=C(O)C(F)(F)F.Oc1ccc(CCNc2nc(NCc3cccc(OCc4cccc(F)c4)c3)nc(N3CCNCC3)n2)cc1	86	0	27
COc1ccc(C2CC(c3cccs3)=NN2C(=O)COc2cccc3c2CCCC3O)cc1OC (stereo not given)	93	62	5
CN1CCC(NCc2cccc(-c3ccc(S(=O)(=O)NCc4ccccc4)c(F)c3)c2)CC1.O=C(O)C(F)(F)F	99	99	94
Cc1cc(NC(=O)Nc2ccc(Cl)cc2F)c2ccccc2n1	100	71	10
COc1cccc(C=CC(=O)N(CCN)Cc2ccccc2)c1.O=C(O)C(=O)O	99	0	0
O=C(O)C(F)(F)F.c1ccc2[nH]c(-c3ccc(-c4ccc(CN5CCN(CCN6CCOCC6)CC5)cc4)s3)nc2c1	100	100	39
CCC(CC)n1c(COC)cc2c3c(N)nc(N)nc3ccc21	95	0	71
Clc1ncccc1-c1nc(NCCC(c2ccccc2)c2ccccc2)no1	94	82	12
Cl.Nc1c(I)cc(C(=O)Nc2ccc3nc4c(c(N)c3c2)CCCC4)cc1I	100	99	40
CC(C)C[C@H](NC(=O)c1ccc(F)cc1)C(=O)N[C@H](/C=N/NC(=O)c1ccccc1)CCc1ccccc1	92	61	1
O=C1SC(S)=NC1=CNCCCCCCO	91	1	7
COc1cc2cc(C(=O)Nc3ccccc3)c(N)nc2cc1OC	90	0	0
Clc1cc(Cl)c2cc(CN[C@H]3CCC[C@@H]3CNc3nc4ccccc4[nH]3)[nH]c2c1	99	58	85
CCCCCN1CCCC(CNS(=O)(=O)c2cccc(C(=O)Nc3ccc(C(F)(F)F)cc3)c2)C1.O=C(O)C(F)(F)F (stereo not given)	96	2	27
Cc1nc(-c2cccc(NCc3ccccc3)c2)[nH]c1C.Cl	100	48	16

Compound	Inhibition (Plasmodium falciparum [1]) [%]	Inhibition (Plasmodium falciparum [2]) [%]	Inhibition (HepG2) [%]
FC(F)(F)c1ccc2[nH]c(-c3cccc(-c4ccc(CNCc5cnn(-c6ccccc6)n5)cc4)c3)nc2c1.O=C(O)C(F)(F)F	100	67	14
COc1ccc(-c2csc(NC(=O)CCC(=O)O)n2)cc1OC	94	0	63
O=[N+]([O-])c1ccc(/C=N/O)nc1	80	98	80
O=C(N[C@@H](Cc1ccccc1)C(=O)NCCN1CCCC1)c1ccc(O)c(-c2ccc(Cl)c(Cl)c2)c1	95	46	8
Cc1ccc(C)c(S(=O)(=O)NCC2CCN(Cc3ccc(O)cc3)CC2)c1.O=C(O)C(F)(F)F	87	57	16
O=C(NCCNc1ccnc(Nc2ccc(F)cc2)n1)Nc1ccc2c(c1)OCO2	97	3	15
CN1CCN(CC(=O)Nc2ccc(-c3ccc(-c4nc5cc(C(F)(F)F)ccc5[nH]4)cc3)cc2)CC1	100	98	43
CCCCCCN1CCCN(Cc2ccc(C(=O)Nc3ccc(CCC)cc3)cc2)CC1.O=C(O)C(F)(F)F	92	56	45
CC(C)(C)c1nn(-c2ccc(Cl)cc2)c2[nH]c(=O)c(CNCc3ccc4c(c3)OCO4)cc12	100	98	15
NS(=O)(=O)c1cccc(-c2ccc3ncc(N4CCOCC4)nc3c2)c1	96	74	17
O=C(NCCc1ccccc1)N(Cc1cccc(-c2ccc(CNCCc3ccccc3)cc2)c1)C1CCN(Cc2ccccc2)CC1.O=C(O)C(F)(F)F	90	91	94
CCCNC(=O)c1ccnc(-c2ccc(CNC3Cc4ccccc4C3)cc2)c1.O=C(O)C(F)(F)F	92	21	24
Cc1ccc(-n2cc(CNCCc3nc(C)c[nH]3)c(-c3ccc(F)cc3)n2)cc1	86	12	15
CCOc1cc(C(=O)NCC2CCN(CC3CCCCC3)CC2)ccc1-c1nc2cc(Cl)ccc2[nH]1	98	59	14
O=C(c1cc(C(=O)Nc2ccccc2F)c(=O)n(-c2ccccc2F)c1)c1cc(Cl)ccc1O	98	80	2
CCCNCc1ccc(-c2ccc(CN(Cc3cnc(C)cn3)C(=O)/C=C/c3ccccc3C)cc2)nc1.O=C(O)C(F)(F)F	95	15	7
C=CCCCNCC(NCCCNc1cc(=O)c2ccccc2[nH]1)c1cc(Br)cc(Br)c1 (stereo not given)	94	19	0
Cc1cc(=O)c(-c2ccc(Oc3ccc(Cl)cc3Cl)cc2)c(C)[nH]1	93	73	0
O=C(N[C@@H](Cc1ccccc1)C(=O)NCCN1CCCCC1)c1ccc(O)c(-c2cccc(C(F)(F)F)c2)c1	92	3	0
COc1cccc(NC(=O)NC2CCN(c3ccnc(Nc4cc(OC)c(OC)c(OC)c4)n3)C2)c1 (stereo not given)	95	57	8

Compound	Inhibition (Plasmodium falciparum [1]) [%]	Inhibition (Plasmodium falciparum [2]) [%]	Inhibition (HepG2) [%]
COc1ccc(C(=O)N2CCC(CN3CCOC(c4ccccc4)(c4ccccc4)C3)CC2)cc1	95	96	19
COC(=O)c1cccc(CNCc2ccc(-c3ccc(-c4nc5cccc(C)c5[nH]4)cc3)cc2)c1.O=C(O)C(F)(F)F	100	86	17
O=C(Nc1ccc(C(F)(F)F)cc1)Nc1cccc([N+](=O)[O-])c1	100	98	20
Cc1cc(-c2nc3ccc(CN4CCN(C)CC4)cc3[nH]2)nn1Cc1cc(Cl)ccc1OCc1ccccc1.Cl	100	52	3
CC(C)(C)OC(=O)NCc1ccc(Nc2nnc(-c3cccc(C(=O)NCCC(c4ccccc4)c4ccccc4)c3)o2)cc1	100	89	0
CC(C)(C)c1cc(C(=O)N2CCN(c3nccnc3C#N)CC2)n(Cc2ccccc2)n1	100	93	0
CO/C(=C\C=C\c1cc2cc(Cl)c(Cl)cc2[nH]1)C(=O)NCCCN1CCC(c2ccccc2)CC1	100	92	33
N=C(N)NC(=O)Nc1cc(Br)c(Cl)c(Br)c1	100	83	0
C=C[C@]1(C)C[C@@H](OC(=O)NC(=O)C2CCN(C(=O)CSc3ccccc3)CC2)[C@]2(C)[C@H](C)CC[C@]3(CCC(=O)[C@H]32)[C@@H](C)[C@@H]1O	93	74	0
CC(C)c1nc(N2CCN(C(=S)NCc3ccccc3)CC2)c(C#N)c2c1COC(C)(C)C2	99	100	0
CC(=O)Nc1ncc(C(=O)Nc2cccc(-c3cccc(-c4nc5cccc(C)c5[nH]4)c3)c2)s1	94	64	15
O=C(/C=C/c1cc([N+](=O)[O-])ccc1Cl)N1CCC(CCN2CCC(c3c[nH]c4ccccc34)CC2)CC1	92	26	25
Cc1cc(N[C@@H](Cc2ccccc2)C(=O)NCc2cccs2)nc(NCCc2cccnc2)n1.O=C(O)C(F)(F)F	84	38	10
Cc1cccc(OCC2CCN(c3ncc(C(=O)NC4CC4)cc3Cl)CC2)c1	90	78	0
COc1ccc2nccc([C@@H](O)CN3CCC(NCc4nc5c([N+](=O)[O-])cccc5[nH]4)CC3)c2c1.O=C(O)C(=O)O	100	84	13
CN(C)c1ccc(-c2ccc(C(=O)NC3CCN(Cc4ccccc4)CC3)s2)cc1.O=C(O)C(F)(F)F	92	10	20
Cc1cc(-c2cccc(CNCc3ccccc3)c2)ccc1S(=O)(=O)NCCN1CCCC1.O=C(O)C(F)(F)F	98	58	40
Cc1ccccc1Oc1nc2ccccc2nc1SCC(=O)NC(C)C	97	55	0
O=C(NCC1CC1)C1Cc2c([nH]c3ccc(Br)cc23)C2(CCN(CCc3ccccc3)CC2)N1 (stereo not given)	88	25	14
COc1ccc2nccc([C@@H](O)CN3CCC(NCc4cc5cccc(OC)c5o4)CC3)c2c1.O=C(O)C(=O)O	99	81	10
